Measured values from PubChem BioAssay AID504467 (National Center for Advancing Translational Sciences (NCATS), 2011).
Out of some 330,000 compounds screened, about 7,700 (2.3%) were called active. Entries that show only a call come without a potency. Another 26% or so got no clear call; they are omitted. Calls follow the shape of the dose curve; as a rule, active = well fitted inhibition curve with a large enough effect; inconclusive = small, poorly fitted or top-dose-only effect, or effect the other way; inactive = flat fitted curve, though single readings scatter. Only a selection was taken, and actives are over-represented in it overall.

Experiment: qHTS screen for small molecules that inhibit ELG1-dependent DNA repair in human embryonic kidney (HEK293T) cells expressing luciferase-tagged ELG1; also: nearly all actives have a fitted effect of over 55% in size
Settings: HEK293T ELG1-luciferase reporter, luminescence, 16 h, DNA damage induced by 5-fluorouridine; series mostly up to 46.1 µM
Procedure, shortened: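 Reporter activity after DNA damage by 5-fluorouridine is monitored. Compound-treated cells incubate 16 hr at 37 °C, then ONE-Glo is added for 30 min before luminescence reading.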
Potency is read from the fitted curve at half-maximal effect.

| Structure (SMILES) | Potency |
| --- | --- |
| COc1ccc(CCNC(=O)CSc2nnc(-c3cccc(F)c3)o2)cc1OC | inactive |
| Cc1ccc(NC(=O)C2CC2)cc1S(=O)(=O)N1CCOCC1 | inactive |
| COc1cc(OC)cc(-c2c(-c3cccs3)c3cc(-c4ccc(OC)cc4F)ccc3n2C)c1 | inactive |
| Cc1ccc(Nc2nnc(SC(C)C(=O)NC3CC3)s2)cc1 (configuration not stated) | inactive |
| Cc1ccc(C(=O)Nc2ncccc2C)cc1S(=O)(=O)N1CCOCC1 | inactive |
| CCOc1ccc(-n2c(SCC(=O)Nc3cc(C(=O)O)ccc3Cl)nc3ccccc3c2=O)cc1 | inactive |
| O=c1cc(CN2CCN(S(=O)(=O)/C=C/c3ccccc3)CC2)c2ccc(O)cc2o1 | inactive |
| COC(=O)C(C)Oc1ccc2c(c1)O/C(=C\c1cccc(Br)c1)C2=O (configuration not stated) | inactive |
| COc1ccc2c(c1OC)C(=O)OC2Nc1nc(-c2ccccc2)cs1 (configuration not stated) | 9.2 µM (active) |
| COc1ccc(NC(=S)NCc2cccs2)c(OC)c1 | inactive |
| CC(=O)Nc1ccc(S(=O)(=O)Nc2nc(-c3ccc(C(C)(C)C)cc3)cs2)cc1 | inactive |
| O=C(COC(=O)c1ccncc1)Nc1ccc2c(c1)OCO2 | inactive |
| O=C(CCc1nc2sc3c(c2c(=O)[nH]1)CCCC3)NCC(=O)Nc1ccccc1Br | inactive |
| O=C(N/N=C/C=C/c1ccccc1)C1CC1(c1ccccc1)c1ccccc1 (configuration not stated) | inactive |
| Cc1ccc(C(=O)Nc2nnc(C3=COCCO3)o2)cc1C | inactive |
| CC(=O)c1ccc(S(=O)(=O)N(C)CCCC(=O)N(C)Cc2ccccc2F)cc1 | inactive |
| COc1cc2ccccc2cc1C(=O)Nc1ccc(N2CCOCC2)cc1 | inactive |
| O=C(CN1C(=O)c2ccccc2S1(=O)=O)N1CCc2ccccc21 | 20.6 µM (active) |
| O=C(c1ccccc1)N1N=C(c2ccccc2O)CC1c1ccc(Br)cc1 (configuration not stated) | inactive |
| Cc1ccc(NC(=O)CCCNC(=O)c2ccc(Cl)cc2)cc1S(=O)(=O)N1CCOCC1 | inactive |
| CNC(=O)c1sc(Nc2ccc(OCc3ccccc3)cc2)nc1C | 8.2 µM (active) |

| Structure (SMILES) | Potency |
| --- | --- |
| CN1/C(=C\C(=O)c2oc3ccccc3c2N)C(C)(C)c2ccccc21 | 13 µM (active) |
| COc1ccc(S(=O)(=O)Nc2cccc3c2O[C@H](CN(C)S(=O)(=O)c2ccc(OC)cc2)[C@@H](C)CN([C@H](C)CO)C3=O)cc1 | inactive |
| COc1ccc(C(=O)O)cc1S(=O)(=O)NC1CCN(Cc2ccccc2)CC1 | inactive |
| COc1ccc(C)cc1Nc1nc(C)nc2c1oc1ccccc12 | 5.17 µM (active) |
| O=C(CCl)Nc1cccc(CP(=O)(c2ccccc2)c2ccccc2)c1 | 14.6 µM (active) |
| NC(=O)c1ccc(NC(=O)COC(=O)c2c3c(nc4ccccc24)/C(=C\c2ccc4c(c2)OCO4)CCC3)cc1 | 20.6 µM (active) |
| COc1cc(Cl)c(C)cc1NC(=O)CSc1nnc(CN2CCCC2)o1 | inactive |
| CC(NC(=O)COC(=O)c1ccc2c(c1)OCO2)c1ccccc1 (configuration not stated) | inactive |
| CC(Oc1ccc(F)cc1)C(=O)N1CCN(c2ncccn2)CC1 (configuration not stated) | inactive |
| CC(C)(C)n1ncc2c(=O)n(Cc3c(Cl)cccc3Br)cnc21 | inactive |
| COc1ccc(CN(C)C(=O)c2cc(-c3ccc(C)cc3C)nc3ccccc23)c(OC)c1OC | 8.2 µM (active) |
| COc1cc(C(=O)N(Cc2ccc(N(C)C)cc2)C2CCS(=O)(=O)C2)cc(OC)c1OC (configuration not stated) | inactive |
| O=C(N/N=C/c1cc(Cl)cc([N+](=O)[O-])c1O)C(O)(c1ccccc1)c1ccccc1 | 16.4 µM (active) |
| COc1cc(C(=O)NC2CCN(Cc3ccccc3)CC2)cc(Cl)c1OC(C)C | inactive |
| O=C1[C@H]2[C@@H](c3ccc(Cl)cc3)N3C(=O)N(c4cccc(F)c4)C(=O)[C@@]3(Cc3ccccc3)[C@H]2C(=O)N1C1CCCCC1 | inactive |
| CNC(=O)c1ccc(NC(=O)c2cccc(C(F)(F)F)c2)cc1 | inactive |
| CCOc1ccc(N=Cc2c(O)n(-c3cccc(C)n3)c(=O)c3ccccc23)cc1 | inactive |
| O=C(CN1C(=O)NC2(CCOc3ccccc32)C1=O)Nc1cccc([N+](=O)[O-])c1 (configuration not stated) | inactive |
| O=S(=O)(c1cccs1)N1CCN(Cc2ccccc2)CC1 | inactive |
| Cc1ccc(-c2cc(C(=O)Nc3nn[nH]n3)c3ccccc3n2)c(C)c1 | inactive |
| O=C(C1CCN(C2CCN(Cc3ccc4cc(F)ccc4n3)CC2)CC1)N1CCCC1 | 13 µM (active) |

| Structure (SMILES) | Potency |
| --- | --- |
| COc1cccc(CNC(=O)C(=O)NCCC2CCCCN2S(=O)(=O)c2ccc(C)cc2)c1 (configuration not stated) | inactive |
| C/C(N)=C(/C#N)C(=O)COC(=O)c1cc(-c2ccccc2)nc2ccc(Br)cc12 | inactive |
| COc1ccc(C(=O)CC(=O)C(=O)Nc2cc([N+](=O)[O-])ccc2OC)cc1 | inactive |
| COc1ccc(C)cc1S(=O)(=O)N1CCN(S(=O)(=O)c2cc(C(=O)O)ccc2C)CC1 | inactive |
| CN(C)S(=O)(=O)c1cccc(NC(=O)Cc2ccsc2)c1 | inactive |
| CCOC(=O)CNC(=O)CSc1ccc2nnc(-c3cccnc3)n2n1 | inactive |
| Cc1noc(C)c1S(=O)(=O)N(C)C[C@H]1Oc2ccc(NC(=O)C3CCCCC3)cc2C(=O)N([C@H](C)CO)C[C@@H]1C | inactive |
| Cc1ccc(C)c(S(=O)(=O)N2CCN(CC(=O)Nc3ccc([N+](=O)[O-])cc3)CC2)c1 | 14.6 µM (active) |
| COc1cc(/C=C2\CCCc3c2nc2ccccc2c3C(=O)O)cc(Cl)c1O | inactive |
| COc1ccc(CCNC(=O)C2CCCN(S(=O)(=O)c3ccc(OC)cc3)C2)cc1 (configuration not stated) | inactive |
| COc1cccc(NC(=O)CCc2nnc3ccc(N4CCC(C)CC4)nn23)c1 | inactive |
| O=C(CC(=O)Nc1ccc(Cl)c(Cl)c1)N/N=C/c1ccc(O)cc1 | inactive |
| OC(COc1ccc(F)cc1Cl)CN1CCc2ccccc2C1 (configuration not stated) | inactive |
| COc1cc2ccccc2cc1C(=O)N(CCN(C)C)c1nc2c(F)cccc2s1 | inactive |
| C/C(=C\c1ccco1)CN1CCC(N2CCC(C(=O)N3CCOCC3)CC2)CC1 | inactive |
| Cc1cccc2cc(CN(Cc3cccs3)C(c3nnnn3C3CCCC3)C(C)C)c(=O)[nH]c12 (configuration not stated) | 11.6 µM (active) |
| CCOC(=O)CSc1nc(N2CCOCC2)c2c(c1C#N)CC(C(C)C)OC2 (configuration not stated) | inactive |
| O=C1C=CN2CCCC2CC1 (configuration not stated) | inactive |
| CCCSc1nc2sc3c(c2c(=O)n1-c1ccc(OC)cc1)CCN(C)C3 | inactive |
| COc1cc(NC(=O)C2=CC(c3ccco3)=NS(=O)(=O)N2C)cc(OC)c1OC | inactive |
